Laboratory results: PubChem BioAssay AID1159580 (chemical genetic matrix, 2015)
Where “and” joins values, the source holds several entries; their conditions need not be identical. Identical values can stand only once. Among all 5,500 compounds or so, about 2,000 (36%) were called active. Inconclusive results (about 18%) are left out. No stated cut-off is given here; in the data, active means normalized growth mostly below about 0.91 (no sharp cut-off); inconclusive means no clear call, values can overlap the other calls; inactive means mostly above about 0.92. The list shows a part of the results.

Test: chemical genetic growth profiling, strain panel (AID 1159580);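 further: tested at 20 µM; growth read once vehicle control cultures reached saturation at 30 °C; 1 = growth at the plate median or of vehicle wells; lower values mean less growth of the strain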
Conditions: S. cerevisiae deletion strains, growth OD

Measured: normalized growth

NC(N)=NC(N)=Nc1ccccc1
inactive: locus YAL013W, strain DEP1, hits give low values 1.01 and 0.984 | locus YAL021C, strain ccr4, hits give low values 1 | locus YAL026C, strain drs2, hits give low values 0.998 | locus YAL030W, strain snc1, hits give low values 1.01 | locus YAL040C, strain CLN3, hits give low values 1.08 | locus YBL061C, strain skt5, hits give low values 1 | locus YBR009C, strain hhf1, hits give low values 0.979 | locus YBR021W, strain FUR4, hits give low values 1.02 | locus YBR023C, strain chs3, hits give low values 1 | locus YBR171W, strain sec66, hits give low values 1 | locus YBR229C, strain ROT2, hits give low values 1.01 | locus YBR231C, strain swc5, hits give low values 0.987 | locus YBR279W, strain paf1, hits give low values 1 | locus YCL011C, strain gbp2, hits give low values 1 | locus YCL016C, strain dcc1, hits give low values 1 | locus YCL029C, strain bik1, hits give low values 0.995 | locus YCL061C, strain MRC1 (second series), hits give low values 1 | locus YCL061C, strain MRC1, hits give low values 0.993 | locus YCL069W, strain vba3, hits give low values 1 | locus YCR088W, strain abp1, hits give low values 1.01 | locus YDL005C, strain med2, hits give low values 0.998 | locus YDL035C, strain GPR1, hits give low values 1.01 | locus YDL040C, strain nat1, hits give low values 0.991 | locus YDL074C, strain BRE1, hits give low values 1.02 | locus YDL101C, strain DUN1, hits give low values 1.02 | locus YDL134C, strain PPH21, hits give low values 1.01 | locus YDL185W, strain tfp1, hits give low values 0.996 | locus YDL192W, strain arf1, hits give low values 0.998 | locus YDR001C, strain nth1, hits give low values 0.998 | locus YDR069C, strain doa4, hits give low values 0.995 | locus YDR101C, strain arx1, hits give low values 1.02 | locus YDR137W, strain rgp1, hits give low values 0.981 | locus YDR150W, strain NUM1, hits give low values 0.998 | locus YDR159W, strain sac3, hits give low values 0.961 | locus YDR162C, strain NBP2, hits give low values 1.01 | locus YDR195W, strain ref2 0.948 | locus YDR297W, strain sur2, hits give low values 0.999 | locus YDR318W, strain mcm21, hits give low values 0.992 | locus YDR334W, strain swr1, hits give low values 1 | locus YDR335W, strain msn5, hits give low values 1 | locus YDR363W, strain ESC2, hits give low values 1.02 | locus YDR388W, hits give low values 1 | locus YDR392W, strain spt3, hits give low values 0.903 | locus YDR502C, strain sam2, hits give low values 0.993 | locus YEL003W, strain gim4, hits give low values 0.998 | locus YEL037C, strain rad23, hits give low values 1.01 | locus YEL061C, strain CIN8 (second series), hits give low values 0.996 | locus YEL061C, strain CIN8, hits give low values 1.01 | locus YER002W, strain NOP16, hits give low values 1.03 | locus YER015W, strain faa2, hits give low values 0.998 | locus YER016W, strain bim1, hits give low values 0.999 | locus YER110C, hits give low values 0.986 | locus YER111C, strain swi4, hits give low values 0.996 | locus YER155C, strain BEM2 (second series), hits give low values 0.964 | locus YER155C, strain BEM2, hits give low values 1 | locus YER167W, strain BCK2, hits give low values 1.01 | locus YFR010W, strain ubp6, hits give low values 1.01 | locus YGL078C, strain dbp3, hits give low values 0.997 | locus YGL086W, strain mad1, hits give low values 0.997 | locus YGL167C, strain pmr1, hits give low values 0.993 | locus YGL173C, strain kem1, hits give low values 0.991 | locus YGL227W, strain vid30, hits give low values 0.997 | locus YGL240W, strain doc1, hits give low values 0.964 | locus YGL248W, strain PDE1, hits give low values 1.02 | locus YGL253W, strain hxk2, hits give low values 1.01 | locus YGR078C, strain PAC10, hits give low values 1.01 | locus YGR135W, strain pre9, hits give low values 0.995 | locus YGR229C, strain SMI1, hits give low values 0.985 | locus YGR252W, strain gcn5, hits give low values 0.993 | locus YHR013C, strain ard1, hits give low values 0.952 | locus YHR027C, strain rpn1, hits give low values 1 | locus YHR030C, strain SLT2, hits give low values 1.01 and 1 | locus YHR079C, strain IRE1 (second series), hits give low values 0.988 | locus YHR079C, strain IRE1, hits give low values 1 | locus YHR094C, strain hxt1, hits give low values 0.987 | locus YHR129C, strain ARP1, hits give low values 1.01 | locus YHR142W, strain chs7, hits give low values 1.03 | locus YHR200W, strain rpn10, hits give low values 0.997 | locus YIL066C, strain RNR3, hits give low values 1.02 | locus YIL073C, strain SPO22, hits give low values 0.989 | locus YIL125W, strain kgd1, hits give low values 0.988 | locus YIR030C, strain dcg1, hits give low values 0.996 | locus YJL092W, strain hpr5, hits give low values 1 | locus YJL095W, strain BCK1 (second series), hits give low values 1.01 | locus YJL095W, strain BCK1, hits give low values 1.03 and 0.993 | locus YJL115W, strain asf1, hits give low values 1 | locus YJL129C, strain trk1, hits give low values 1.02 | locus YJL134W, strain LCB3, hits give low values 1.01 | locus YJL154C, strain vps35, hits give low values 1.01 | locus YJL164C, strain tpk1, hits give low values 1 | locus YJL166W, strain qcr8, hits give low values 0.992 | locus YJL168C, strain set2, hits give low values 0.994 | locus YJL187C, strain SWE1 (second series), hits give low values 1.02 | locus YJL187C, strain SWE1, hits give low values 1 | locus YJR043C, strain POL32, hits give low values 1.01
